Key:
Test in all cases: PBM binding z-score (relative to random genomic background probes); higher = stronger binding; sequences stand for … in GC…GCGATTGACAGCGTAGAATGAAGG
[1] = system: FXR:RXRa (NR concentration 270 nM, RXRa partner concentration 90 nM)
In short: (§1)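 On custom Agilent 4×180K arrays, double-stranded probes with 34-nt variable regions carried direct-repeat seeds, single-nucleotide variants, half-site ablations or random human genomic background. Ligand-free nuclear receptor dimers were applied for 1 h, and binding was read with antibodies against each partner (one per run). Binding z-scores come from regression-normalized fluorescence, with the random background probes as reference.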

[2] = system: LXRa:RXRa (NR concentration 270 nM, RXRa partner concentration 90 nM)
In short: as §1

[3] = system: LXRa homodimer (NR concentration 270 nM)
In short: as §1

[4] = system: LXRb:RXRa (NR concentration 270 nM, RXRa partner concentration 90 nM)
In short: as §1

[5] = system: LXRb homodimer (NR concentration 270 nM)
In short: as §1

[6] = system: PPARa:RXRa (NR concentration 270 nM, RXRa partner concentration 90 nM)
In short: as §1

[7] = system: PPARg:RXRa (NR concentration 180 nM, RXRa partner concentration 90 nM)
In short: as §1

[8] = system: PPARg:RXRa 270nM:90nM, anti-RXR (NR concentration 270 nM, RXRa partner concentration 90 nM)
In short: as §1

[9] = system: PPARg:RXRa 30nM:10nM, anti-RXR (NR concentration 30 nM, RXRa partner concentration 10 nM)
In short: as §1

[10] = system: PPARg:RXRa 90nM:30nM, anti-RXR (NR concentration 90 nM, RXRa partner concentration 30 nM)
In short: as §1

Sequence	PBM binding z-score [1]	PBM binding z-score [2]	PBM binding z-score [3]	PBM binding z-score [4]	PBM binding z-score [5]	PBM binding z-score [6]	PBM binding z-score [7]	PBM binding z-score [8]	PBM binding z-score [9]	PBM binding z-score [10]
ATCTCTAGGTAAGACTCAGTTCAGTGTAGAACGC	0.302	0.547	0.708	0.286	0.886	0.0925	-0.0106	0.309	0.182	0.398
AGAATGAGGTTATTAAGATCAGGGACTTGCGGTC	1.59	1.49	0.193	1.13	0.02	2.5	1.59	1.87	0.187	1.08
ACAGACAGGTGAGCGAAGGTAACTCAGCTGGACG	-0.11	-0.471	-0.638	-0.645	-0.759	0.0839	0.737	-0.0383	-0.389	0.269
GCTATTAGTCGAAAGGGCAACCGAATGATTCTCG	0.296	0.236	0.214	0.479	-0.262	1.74	2.25	4.04	2.32	3.76
TATACAGGGTCAAAGGCCAGAATACGAATGTCGA	6.57	5.89	2.16	4.62	2.29	5.89	7.8	7.19	5.21	7.33
ATCGAAAGGTCGAGGAGAGTATAGAGAAAGGGAA	4.17	3.26	0.202	2.47	0.669	4.24	2.57	2.92	1.38	2.09
AGAATGAGTTTATTAAGATCAGGGAATTGCGGTC	-0.0233	-0.176	0.0886	-0.353	0.198	-0.254	0.0616	-0.094	-0.0755	-0.195
CCTTACGGGTCACTCCAGGTTATAGTATCGGAGT	4.76	7.84	2.33	5.52	0.0567	4.62	3.5	3.93	1.33	2.85
CAAACTAGGTCAAGGTCAAAGACGGTTTGTGCCA	6.55	5.25	3.28	4.37	1.4	6.32	9.9	8.3	6.78	8.62
CCTTACGGGTCATTGACAGGTTATAGCATTTGGA	5.92	4.79	1.1	3.85	0.271	5.27	3.6	4.06	1.55	2.75
ACTATTCGTTGACTTAGGGCAACCGATACGACGC	0.425	0.382	0.669	0.263	1.46	0.125	0.87	-0.0902	0.272	0.212
TCATATAGGTAAAGGCTAGGTGAAAGTCCGATCT	1.01	0.707	-0.194	0.441	-0.41	1.71	1.18	2.39	3.57	2.98
CCTAGCAGGCCAGGGTCACTCAAGCATTTCGCTT	2.38	1.67	-0.285	1.95	-1.05	3.1	0.907	1.65	-0.362	0.635
ACTTACGGGTCAACGAGGGTATAGCACGCGTATA	6.96	4.31	0.258	3.79	0.591	5.61	5.35	5.06	1.72	3.63
CGAACGAGGGCATGAGGTGATAGCAAATGCCGAT	0.82	0.474	-0.458	0.317	-0.998	2.05	2.27	2.23	0.483	1.49
CGTCAAAGTTCAACTAAGGTAACGTTAAGCACGC	7.22	6.43	4.8	4.26	2.3	5.14	5.07	5.53	2.21	4.37
GCAGACAGGTGAAACACAGGTAACTCAGGGTGGC	0.0737	0.312	-0.336	-0.415	-0.7	0.874	0.952	0.125	-0.424	-0.0605
AGAACGAGGGCAATGAGTTGAGAGCACGGGTGGC	0.342	-0.0458	-0.343	-0.251	-0.332	1.42	1.39	1.17	-0.064	0.763
CGTCAAAGTTCAACTAAGGAAACGTAAAGCACGC	7.38	6.47	3.78	4.2	2.11	5.18	5.11	5.68	2.56	4.69
CCTTACGAGTCAAGGTTATAGCACGGGTGGTACG	0.585	0.946	-0.0296	0.739	0.332	1.28	0.716	0.135	-0.0857	-0.0269
CAAACTAGGACAAAGGTCAAAGTCGAGCCAACCA	6.31	6.08	4.5	5.58	2.61	7	12.1	10.6	10.9	11.9
CCTTACGGGTTACTGACAGGTTATAGCATTTGGA	0.701	2.51	0.282	1.34	-0.567	1.78	0.373	1.24	0.114	0.535
AGTCAAAGTTCAGGACGAGTTAACGTAAAGCACG	3.79	3.99	1.02	1.9	0.173	3.38	4.32	4.63	2.21	4.17
TCTGGGAGGACACGAAAGGTCAGAGCTCGACATC	3.35	4.18	3.31	3.11	0.345	3.51	1.49	2.81	1.88	2.34
